Over roughly 16,000 sequences, “rpm ratio (pull-down/input)” has its median near 0.94; the highest 2% begin near 1.7. What follows is part of a selection rich in the highest values, with near analogues and random picks from the rest.

This assay addresses T1, MBP-FoxP1dN (Mus musculus, UniProt P58462 326-579).
T1 sequence: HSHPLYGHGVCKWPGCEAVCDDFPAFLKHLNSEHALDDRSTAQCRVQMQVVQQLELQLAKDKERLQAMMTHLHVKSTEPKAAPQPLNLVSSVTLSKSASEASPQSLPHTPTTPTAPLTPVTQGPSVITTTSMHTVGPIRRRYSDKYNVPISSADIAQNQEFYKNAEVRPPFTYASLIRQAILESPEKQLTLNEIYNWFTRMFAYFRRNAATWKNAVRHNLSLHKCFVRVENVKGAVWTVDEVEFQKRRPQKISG
The assay is described as follows: PD-seq (MBP pull-down with sequencing); 20 mM Tris-HCl pH 7.5, 100 mM NaCl, 1.5 mM MgCl2, 0.4 uM protein, 0.1 uM dsDNA library, 30 min, room temperature, amylose pull-down; high values mean tight binding. The following applies: protein: recombinant; tags: His6-MBP; chain copies: 2; dsDNA, one strand shown. A digest of the protocol: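 The N-terminus-lacking fragment of mouse FoxP3 or FoxP1 carried a His6-MBP tag and was expressed in E. coli. At 0.4 µM it was incubated with 0.1 µM Klenow-filled degenerate double-stranded DNA library for 30 min at room temperature in Tris pH 7.5 buffer with NaCl and MgCl2, and complexes were caught on amylose resin, washed three times, released with proteinase K, PCR-barcoded and Illumina-sequenced. Binding is reads-per-million enrichment of pull-down over input with replicates pooled.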
For the sequence “GATGATTGTTCTCCCAGCTGATGAATTAAATTAATCGAGTAAACAAATTTTCCTAATCTTTCTGTTCAAGCGCCATCTAC”, the binding signal is 1.01 RPM ratio (pull-down/input).

For “GATGATTGTTCTCCCAGCTGATGAATTACGTCGCTCGAGTAAACAAATTTTCCTAATCTTTCTGTTCAAGCGCCATCTAC”, the binding signal is 1.02 RPM ratio (pull-down/input).

For the sequence “GATGATTGTTCTCCCAGCTGATGAATTTGTTGACTCGAGTAAACAAATTTTCCTAATCTTTCTGTTCAAGCGCCATCTAC”, the binding signal is 2.35 RPM ratio (pull-down/input).

Regarding “GATGATTGTTCTCCCAGCTGATGAATTCATGCATTCGAGTAAACAAATTTTCCTAATCTTTCTGTTCAAGCGCCATCTAC”, the binding signal is 1.29 RPM ratio (pull-down/input).

For “GATGATTGTTCTCCCAGCTGATGAATTCTTATTGTCGAGTAAACAAATTTTCCTAATCTTTCTGTTCAAGCGCCATCTAC”, the binding signal was 2.49 RPM ratio (pull-down/input).

Take “GATGATTGTTCTCCCAGCTGATGAATTGCGTACGTCGAGTAAACAAATTTTCCTAATCTTTCTGTTCAAGCGCCATCTAC”: the binding signal is 1.1 RPM ratio (pull-down/input).

With “GATGATTGTTCTCCCAGCTGATGAATTTATTGTATCGAGTAAACAAATTTTCCTAATCTTTCTGTTCAAGCGCCATCTAC”, the binding signal is 1.6 RPM ratio (pull-down/input).

On to “GATGATTGTTCTCCCAGCTGATGAATTTCTGTGATCGAGTAAACAAATTTTCCTAATCTTTCTGTTCAAGCGCCATCTAC”, for which the binding signal was 1.02 RPM ratio (pull-down/input).

For “GATGATTGTTCTCCCAGCTGATGAATTAAGTGTATCGAGTAAACAAATTTTCCTAATCTTTCTGTTCAAGCGCCATCTAC”, the binding signal was 1.28 RPM ratio (pull-down/input).

Turning to “GATGATTGTTCTCCCAGCTGATGAATTCCGTGTTTCGAGTAAACAAATTTTCCTAATCTTTCTGTTCAAGCGCCATCTAC”, the binding signal is 0.891 RPM ratio (pull-down/input).

Regarding “GATGATTGTTCTCCCAGCTGATGAATTGCTTTTATCGAGTAAACAAATTTTCCTAATCTTTCTGTTCAAGCGCCATCTAC”, the binding signal was 1.26 RPM ratio (pull-down/input).

For the sequence “GATGATTGTTCTCCCAGCTGATGAATTATAAACATCGAGTAAACAAATTTTCCTAATCTTTCTGTTCAAGCGCCATCTAC”, the binding signal is 2.42 RPM ratio (pull-down/input).

Turning to “GATGATTGTTCTCCCAGCTGATGAATTAAGTCCTTCGAGTAAACAAATTTTCCTAATCTTTCTGTTCAAGCGCCATCTAC”, the binding signal was 0.887 RPM ratio (pull-down/input).

Turning to “GATGATTGTTCTCCCAGCTGATGAATTTGAGCTTTCGAGTAAACAAATTTTCCTAATCTTTCTGTTCAAGCGCCATCTAC”, the binding signal was 0.854 RPM ratio (pull-down/input).

“GATGATTGTTCTCCCAGCTGATGAATTCCCTCCATCGAGTAAACAAATTTTCCTAATCTTTCTGTTCAAGCGCCATCTAC”: the binding signal is 0.855 RPM ratio (pull-down/input).

As for “GATGATTGTTCTCCCAGCTGATGAATTTGTACCATCGAGTAAACAAATTTTCCTAATCTTTCTGTTCAAGCGCCATCTAC”, the binding signal was 1.17 RPM ratio (pull-down/input).

In the case of “GATGATTGTTCTCCCAGCTGATGAATTCATACATTCGAGTAAACAAATTTTCCTAATCTTTCTGTTCAAGCGCCATCTAC”, the binding signal is 1.01 RPM ratio (pull-down/input).

With “GATGATTGTTCTCCCAGCTGATGAATTTAACTATTCGAGTAAACAAATTTTCCTAATCTTTCTGTTCAAGCGCCATCTAC”, the binding signal was 0.876 RPM ratio (pull-down/input).

Consider “GATGATTGTTCTCCCAGCTGATGAATTTTGTAAATCGAGTAAACAAATTTTCCTAATCTTTCTGTTCAAGCGCCATCTAC”, for which the binding signal is 1.5 RPM ratio (pull-down/input).

As for “GATGATTGTTCTCCCAGCTGATGAATTTATGATGTCGAGTAAACAAATTTTCCTAATCTTTCTGTTCAAGCGCCATCTAC”, the binding signal was 1.51 RPM ratio (pull-down/input).

For the sequence “GATGATTGTTCTCCCAGCTGATGAATTTTATTTGTCGAGTAAACAAATTTTCCTAATCTTTCTGTTCAAGCGCCATCTAC”, the binding signal is 2.45 RPM ratio (pull-down/input).

Consider “GATGATTGTTCTCCCAGCTGATGAATTTGTTGATTCGAGTAAACAAATTTTCCTAATCTTTCTGTTCAAGCGCCATCTAC”, for which the binding signal is 2.39 RPM ratio (pull-down/input).

In the case of “GATGATTGTTCTCCCAGCTGATGAATTGTTTATTTCGAGTAAACAAATTTTCCTAATCTTTCTGTTCAAGCGCCATCTAC”, the binding signal is 2.77 RPM ratio (pull-down/input).

Consider “GATGATTGTTCTCCCAGCTGATGAATTCCGCCTATCGAGTAAACAAATTTTCCTAATCTTTCTGTTCAAGCGCCATCTAC”, for which the binding signal is 0.791 RPM ratio (pull-down/input).

With “GATGATTGTTCTCCCAGCTGATGAATTCCTGAACTCGAGTAAACAAATTTTCCTAATCTTTCTGTTCAAGCGCCATCTAC”, the binding signal was 0.79 RPM ratio (pull-down/input).

Consider “GATGATTGTTCTCCCAGCTGATGAATTACAAAAATCGAGTAAACAAATTTTCCTAATCTTTCTGTTCAAGCGCCATCTAC”, for which the binding signal is 1.59 RPM ratio (pull-down/input).

Turning to “GATGATTGTTCTCCCAGCTGATGAATTATAACCCTCGAGTAAACAAATTTTCCTAATCTTTCTGTTCAAGCGCCATCTAC”, the binding signal is 0.997 RPM ratio (pull-down/input).

With “GATGATTGTTCTCCCAGCTGATGAATTGTTGTCCTCGAGTAAACAAATTTTCCTAATCTTTCTGTTCAAGCGCCATCTAC”, the binding signal is 2.28 RPM ratio (pull-down/input).

Regarding “GATGATTGTTCTCCCAGCTGATGAATTAAACTAATCGAGTAAACAAATTTTCCTAATCTTTCTGTTCAAGCGCCATCTAC”, the binding signal is 1.09 RPM ratio (pull-down/input).

With “GATGATTGTTCTCCCAGCTGATGAATTCGTGTATTCGAGTAAACAAATTTTCCTAATCTTTCTGTTCAAGCGCCATCTAC”, the binding signal was 1.35 RPM ratio (pull-down/input).

Consider “GATGATTGTTCTCCCAGCTGATGAATTCAGGTTGTCGAGTAAACAAATTTTCCTAATCTTTCTGTTCAAGCGCCATCTAC”, for which the binding signal is 1 RPM ratio (pull-down/input).

With “GATGATTGTTCTCCCAGCTGATGAATTACTAATATCGAGTAAACAAATTTTCCTAATCTTTCTGTTCAAGCGCCATCTAC”, the binding signal was 1.73 RPM ratio (pull-down/input).

Consider “GATGATTGTTCTCCCAGCTGATGAATTGTTTCTCTCGAGTAAACAAATTTTCCTAATCTTTCTGTTCAAGCGCCATCTAC”, for which the binding signal was 1.33 RPM ratio (pull-down/input).

For the origin of these results see article PMC12820563, “FoxP3 forms a head-to-head dimer in vivo and stabilizes its multimerization on adjacent microsatellites”.
